From the supplement of paper PMC6555819

Columns and labels:
Test in all cases: PBM binding z-score (relative to random genomic background probes); higher = stronger binding; sequences stand for … in GC…GCGATTGACAGCGTAGAATGAAGG
[1] = tested on: PPARg:RXRa IVT, anti-PPARg (NR concentration 270 nM, RXRa partner concentration 90 nM)
Method in brief: (§1)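 Each nuclear receptor dimer, without ligand, was incubated for 1 h on custom Agilent 4×180K protein-binding microarrays. Binding was detected with antibodies against each partner (one per run), and scanned fluorescence was regression-normalized. The binding z-scores are referenced to random human genomic background probes.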

[2] = tested on: PPARg DBDmut:RXRa IVT, anti-PPARg (DBD mutation: PPARg1 K132A/R137A, NR concentration 270 nM, RXRa partner concentration 90 nM)
Method in brief: as §1

[3] = tested on: PPARg DBDmut IVT, anti-PPARg (DBD mutation: PPARg1 K132A/R137A, NR concentration 270 nM)
Method in brief: as §1

[4] = tested on: PPARg homodimer (NR concentration 180 nM)
Method in brief: as §1

[5] = tested on: PXR:RXRa (NR concentration 270 nM, RXRa partner concentration 90 nM)
Method in brief: as §1

[6] = tested on: PXR homodimer (NR concentration 270 nM)
Method in brief: as §1

[7] = tested on: RARa:RXR (NR concentration 270 nM, RXRa partner concentration 90 nM)
Method in brief: as §1

[8] = tested on: RARa homodimer (NR concentration 270 nM)
Method in brief: as §1

[9] = tested on: RARb:RXRa (NR concentration 270 nM, RXRa partner concentration 90 nM)
Method in brief: as §1

[10] = tested on: RARb homodimer (NR concentration 270 nM)
Method in brief: as §1

Sequence	PBM binding z-score [1]	PBM binding z-score [2]	PBM binding z-score [3]	PBM binding z-score [4]	PBM binding z-score [5]	PBM binding z-score [6]	PBM binding z-score [7]	PBM binding z-score [8]	PBM binding z-score [9]	PBM binding z-score [10]
CAAACTAGGTCACAGTGGTCAAAGTCCGTGCGTA	9.05	2.06	1.68	2.21	2.03	-0.0834	2.51	0.000573	4.08	3.62
CGTCCAAAGTCAAAGGTCAGTGAAGAGATGACGG	2.41	0.349	0.905	3.27	3.97	0.811	5.61	1.11	4.53	4.29
CCTACTCGGCCAAAAAGGTCATTGATGCCGATAA	2.03	-0.62	-0.0585	3.26	4.83	3.27	4.83	1.71	4.07	4.59
CGCACTAGGTCATCCAGGACAGTGAATACATTGA	8.07	2.66	1.65	1.92	1.97	0.888	2.65	0.479	3.88	3.11
ATCTCTAGGTTAAGATAGTTCAGTGAATGCAAAT	3.25	1.33	1.32	1.36	3.05	0.756	1.53	2.08	2.01	1.9
CCGAGTTGGTCAAGGTCACACACGCTATAGGTAC	3.09	0.702	0.995	3.6	4.94	5.4	4.96	2.02	4.17	4.42
AATAAAGGGTCATCGTAGGCCAGAGTACGCACAG	4.41	1.5	1.46	5.38	5.11	1.02	5.67	3.37	5.11	4.11
TAGCCTAGGTCATTCAGGGGCAAGTATAGAAAGC	3.07	0.118	0.778	1.7	5.54	0.783	3.46	0.682	3.81	3.46
CGTCCAAGGTCATATGAGGTCAGTGAAGACAGAT	3.84	0.668	0.114	4.65	7.23	9.26	6.07	2.7	5.34	5.47
GCTGCTAGGTCAACTGATGGTCATCTAAAGCTCG	4.36	0.236	0.14	2.42	2.17	-0.491	3.74	0.102	4.32	3.66
TAGCCTAAGTCATGCGGGCCAGTATAGTGTCGGC	-0.138	-0.862	-1.37	-0.139	-0.538	-0.831	-0.11	-1.14	-0.165	-0.506
TATAAAGGGTCAAAGGCCAGAGTACGAATGTCGA	4.93	2.86	2.33	3.29	4.36	0.699	5.99	1.64	5.27	4.32
